Measured values taken from the supplement of paper PMC12669032.

How the values were obtained:
Test in all cases: growth AUC relative to DMSO control (median of replicates) (fraction); higher = more growth (less inhibition), active = hit call of the paper
Conditions in all cases: 20 µM; 24 h;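 active = AUC reduced over 20% with Padj below 0.05 in at least 2 of 3 replicates; inactive = otherwise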
Akkermansia muciniphila = tested on: Akkermansia muciniphila
Outline: (§1)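 Gut bacterial monocultures were grown anaerobically at 37 °C in mGAM, starting at OD600 0.05, with 20 µM compound (1% DMSO) in round-bottom 96-well plates under pierced gas-permeable seals. OD600 was read hourly for 24 h. Area under the growth curve (minimum OD set to 0) was normalised to the plate median of DMSO controls, or to row and column medians on the industrial chemical plate. The value is the median of three biological replicates grown on separate days.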

Bacteroides caccae = tested on: Bacteroides caccae
Outline: as §1

Bacteroides clarus = tested on: Bacteroides clarus
Outline: as §1

Bacteroides dorei = tested on: Bacteroides dorei
Outline: as §1

Bacteroides stercoris = tested on: Bacteroides stercoris
Outline: as §1

[1] = tested on: Bacteroides thetaiotaomicron
Outline: as §1

Bacteroides uniformis = tested on: Bacteroides uniformis
Outline: as §1

[2] = tested on: Bifidobacterium longum subsp. longum
Outline: as §1

Clostridium difficile = tested on: Clostridium difficile
Outline: as §1

Collinsella aerofaciens = tested on: Collinsella aerofaciens
Outline: as §1

Coprococcus comes = tested on: Coprococcus comes
Outline: as §1

Escherichia coli ED1a = tested on: Escherichia coli ED1a
Outline: as §1

Escherichia coli IAI1 = tested on: Escherichia coli IAI1
Outline: as §1

Eubacterium rectale = tested on: Eubacterium rectale
Outline: as §1

[3] = tested on: Fusobacterium nucleatum subsp. animalis
Outline: as §1

Lactobacillus gasseri = tested on: Lactobacillus gasseri
Outline: as §1

Lactobacillus paracasei = tested on: Lactobacillus paracasei
Outline: as §1

Odoribacter splanchnicus = tested on: Odoribacter splanchnicus
Outline: as §1

[4] = tested on: Parabacteroides distasonis
Outline: as §1

Parabacteroides merdae = tested on: Parabacteroides merdae
Outline: as §1

Measured: growth AUC

ClC1=C(Cl)C2(Cl)C3COCC3C1(Cl)C2(Cl)Cl (stereo not given)
inactive: Bacteroides caccae 0.91 | Bacteroides clarus 1.11 | Bacteroides dorei 0.925 | Bacteroides stercoris 1.05 | [1] 0.871 | Bacteroides uniformis 0.916 | [2] 0.918 | Clostridium difficile 0.966 | Collinsella aerofaciens 1.02 | Coprococcus comes 0.912 | Escherichia coli ED1a 1 | Escherichia coli IAI1 1.03 | Eubacterium rectale 0.992 | [3] 1.12 | Lactobacillus gasseri 1.01 | Lactobacillus paracasei 0.94 | Odoribacter splanchnicus 0.99 | [4] 0.987 | Parabacteroides merdae 1.02
active: Akkermansia muciniphila 0.531

COC(=O)[C@@H](C)N(C(=O)Cc1ccccc1)c1c(C)cccc1C
inactive: Akkermansia muciniphila 0.957 | Bacteroides caccae 0.968 | Bacteroides clarus 0.98 | Bacteroides dorei 0.964 | Bacteroides stercoris 0.954 | [1] 0.93 | Bacteroides uniformis 0.897 | [2] 1.01 | Clostridium difficile 0.998 | Collinsella aerofaciens 1.03 | Coprococcus comes 0.978 | Escherichia coli ED1a 1.02 | Escherichia coli IAI1 1.02 | Eubacterium rectale 0.991 | [3] 0.913 | Lactobacillus gasseri 0.944 | Lactobacillus paracasei 0.979 | Odoribacter splanchnicus 0.925 | [4] 0.948 | Parabacteroides merdae 0.921

CNC(=O)Oc1cc(C)c(N(C)C)c(C)c1
inactive: Akkermansia muciniphila 1.02 | Bacteroides caccae 1.03 | Bacteroides clarus 0.971 | Bacteroides dorei 1.04 | Bacteroides stercoris 0.852 | [1] 0.995 | Bacteroides uniformis 1 | [2] 0.991 | Clostridium difficile 1.1 | Collinsella aerofaciens 0.995 | Coprococcus comes 1.01 | Escherichia coli ED1a 0.982 | Escherichia coli IAI1 0.978 | Eubacterium rectale 1 | [3] 0.952 | Lactobacillus gasseri 0.998 | Lactobacillus paracasei 0.953 | Odoribacter splanchnicus 1.08 | [4] 0.988 | Parabacteroides merdae 0.997

CN(C)C(CSC(N)=O)CSC(N)=O.Cl
inactive: Akkermansia muciniphila 1.13 | Bacteroides caccae 0.993 | Bacteroides clarus 1.04 | Bacteroides dorei 1.08 | Bacteroides stercoris 1.02 | [1] 1.06 | Bacteroides uniformis 1.15 | [2] 1.05 | Clostridium difficile 1 | Collinsella aerofaciens 1.03 | Coprococcus comes 1.09 | Escherichia coli ED1a 1.03 | Escherichia coli IAI1 1.04 | Eubacterium rectale 1.54 | [3] 1.15 | Lactobacillus gasseri 0.978 | Lactobacillus paracasei 1.08 | Odoribacter splanchnicus 0.982 | [4] 1.04 | Parabacteroides merdae 1.04

CCCCOCN(C(=O)CCl)c1c(CC)cccc1CC
inactive: Akkermansia muciniphila 1.07 | Bacteroides caccae 0.909 | Bacteroides clarus 0.955 | Bacteroides dorei 0.944 | Bacteroides stercoris 1.25 | [1] 0.923 | Bacteroides uniformis 0.954 | [2] 0.996 | Clostridium difficile 0.979 | Collinsella aerofaciens 0.928 | Coprococcus comes 0.996 | Escherichia coli ED1a 1.02 | Escherichia coli IAI1 1.04 | Eubacterium rectale 1.03 | [3] 1.12 | Lactobacillus gasseri 1.02 | Lactobacillus paracasei 1.04 | Odoribacter splanchnicus 0.909 | [4] 0.963 | Parabacteroides merdae 0.976

CN(C)c1nc(=O)n(C2CCCCC2)c(=O)n1C
inactive: Akkermansia muciniphila 0.966 | Bacteroides caccae 1.03 | Bacteroides clarus 0.985 | Bacteroides dorei 1 | Bacteroides stercoris 1.07 | [1] 1.05 | Bacteroides uniformis 1.01 | [2] 1.01 | Clostridium difficile 1.02 | Collinsella aerofaciens 1.01 | Coprococcus comes 1.03 | Escherichia coli ED1a 0.994 | Escherichia coli IAI1 0.984 | Eubacterium rectale 0.978 | [3] 1.11 | Lactobacillus gasseri 1.01 | Lactobacillus paracasei 0.943 | Odoribacter splanchnicus 1.02 | [4] 1.03 | Parabacteroides merdae 1.01

CCCCN(CCCC)SN(C)C(=O)Oc1cccc2c1OC(C)(C)C2
inactive: Akkermansia muciniphila 1.03 | Bacteroides caccae 1.02 | Bacteroides clarus 0.975 | Bacteroides dorei 0.981 | Bacteroides stercoris 0.913 | [1] 1.04 | Bacteroides uniformis 1.03 | [2] 0.972 | Clostridium difficile 1.02 | Collinsella aerofaciens 1.01 | Coprococcus comes 1.09 | Escherichia coli ED1a 0.972 | Escherichia coli IAI1 1.01 | Eubacterium rectale 1.22 | [3] 1.02 | Lactobacillus gasseri 0.884 | Lactobacillus paracasei 0.981 | Odoribacter splanchnicus 1 | [4] 0.895 | Parabacteroides merdae 0.951

O=C(O)CNCP(=O)(O)O
inactive: Akkermansia muciniphila 1.07 | Bacteroides caccae 1.06 | Bacteroides clarus 0.999 | Bacteroides dorei 0.981 | Bacteroides stercoris 1.08 | [1] 1.02 | Bacteroides uniformis 0.977 | [2] 1.05 | Clostridium difficile 1.06 | Collinsella aerofaciens 0.997 | Coprococcus comes 1 | Escherichia coli ED1a 1 | Escherichia coli IAI1 1 | Eubacterium rectale 1.01 | [3] 1.08 | Lactobacillus gasseri 1.04 | Lactobacillus paracasei 0.949 | Odoribacter splanchnicus 1.08 | [4] 1.01 | Parabacteroides merdae 1.04
